Only some compounds are listed: those with a hit (about 27% of all), similar ones and a draw of the others.
CYP2C19 act – cytochrome P450 2C19 (human) activation; recombinant CYP2C19, luciferin-H EGE luminescence; hits give high values; 0 = fully inhibited enzyme, 1 = untreated enzyme; activation factor at 5 µM; 96,000 tested, under 10 active; AID 1025;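 active = activation factor of at least 2 at 5 µM in the primary screen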
CYP2C9 inh – human CYP2C9 inhibition; P11712; CYP2C9 Supersomes, luciferin-H conversion, luminescence; inhibition, % at 5 µM; hit rate 20% among 96,000;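 active = blocking of liver enzyme CYP2C9 beyond about 50% at 5 µM, limit read from the data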
Target sequence (P11712 whole entry, looked up): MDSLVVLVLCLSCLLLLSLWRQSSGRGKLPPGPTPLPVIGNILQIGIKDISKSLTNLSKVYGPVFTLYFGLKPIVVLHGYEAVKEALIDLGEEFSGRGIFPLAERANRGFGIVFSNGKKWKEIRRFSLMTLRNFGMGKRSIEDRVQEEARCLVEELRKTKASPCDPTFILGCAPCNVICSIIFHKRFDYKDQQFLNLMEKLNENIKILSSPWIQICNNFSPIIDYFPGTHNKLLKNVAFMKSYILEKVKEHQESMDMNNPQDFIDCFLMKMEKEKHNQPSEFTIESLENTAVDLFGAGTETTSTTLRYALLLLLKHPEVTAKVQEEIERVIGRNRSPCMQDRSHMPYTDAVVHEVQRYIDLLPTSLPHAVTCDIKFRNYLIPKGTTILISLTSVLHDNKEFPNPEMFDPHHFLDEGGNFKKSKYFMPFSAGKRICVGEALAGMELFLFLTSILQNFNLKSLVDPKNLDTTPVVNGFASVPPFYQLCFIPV
CYP2C9 act – increases human cytochrome P450 2C9 activity; P11712; recombinant CYP2C9, luciferin-H conversion, luminescence; hits give high values; factor 1 = untreated enzyme, 0 = blocked; activation factor at 5 µM; hit rate 1.4% among 96,000;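 active = activation factor of 2 or more for CYP2C9 at a 5 µM dose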
Cav32 inh – human Cav3.2 channel inhibition, primary screen | AID 449739 | hit rate 4% among 100,000 | O95180 | B-score at 10 µM | Cav3.2-expressing cells, Fluo-4 calcium fluorescence FDSS; hits give low values;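 active = single-dose well whose peak fluorescence ratio is a statistical outlier from its plate by either plate-standardised score or position-corrected B-score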
CYP2C19 inh – blocks human cytochrome P450 2C19; AID 778; P33261; hit rate 21% among 96,000; CYP2C19 Supersomes, luciferin-H EGE luminescence, 30 min; inhibition, % at 5 µM;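 active = CYP2C19 inhibition above a set limit at 5 µM in the primary screen, cut at about 50% in these data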
Pyk2 oligo antag – blocks oligomerization of human Pyk2 in cells. Q14289. Q293 cells, Pyk2 FERM NanoBiT luminescence; hits give low values. z-score (the deposit names both 25 µM and 10 µM). hit rate 0.83% among 99,000;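 active = Z-score of -3 or lower, scaled per plate to the spread of control and sample wells; inactive = z-score above -3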;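 note: negative z-score means lost luminescence so less FERM oligomerization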
Numbers stand for hits.

Results for CCc1ccc(-c2cc(C(=O)Nc3c(C)n(C)n(-c4ccccc4)c3=O)c3ccccc3n2)s1 ?
CYP2C19 act: inactive; CYP2C9 inh: inactive; CYP2C9 act: inactive; Cav32 inh: -4.28; CYP2C19 inh: 51.3; Pyk2 oligo antag: inactive

Results for O=C1c2ccccc2C(=O)N1CC1=CCS(=O)(=O)C1 ?
CYP2C19 act: inactive; CYP2C9 inh: inactive; CYP2C9 act: inactive; Cav32 inh: inactive; CYP2C19 inh: inactive; Pyk2 oligo antag: inactive

Results for COc1ccc(NS(=O)(=O)c2ccc(NC(=O)c3ccc(N(C)S(C)(=O)=O)cc3)cc2)c(OC)c1 ?
Pyk2 oligo antag: inactive

What do the screens show for `O=C(NCc1ccccn1)Nc1ccc2c(c1)OCO2`?
CYP2C19 act: inactive; CYP2C9 inh: inactive; CYP2C9 act: inactive; Cav32 inh: inactive; CYP2C19 inh: inactive; Pyk2 oligo antag: inactive

What do the screens show for `CC(C)NC(=O)c1ccccc1-c1nc(-c2ccccc2Cl)no1`?
CYP2C19 act: inactive; CYP2C9 inh: 78.9; CYP2C9 act: inactive; Cav32 inh: inactive; CYP2C19 inh: inactive; Pyk2 oligo antag: inactive

Results for Cc1cc(N2CCN(c3ccccc3)CC2)nc(-n2nc(C)cc2C)n1 ?
CYP2C19 act: inactive; CYP2C9 inh: 89.6; CYP2C9 act: inactive; Cav32 inh: inactive; CYP2C19 inh: 60.5; Pyk2 oligo antag: inactive

Results for Cc1ccc(CCNC(=O)C2CCCN(S(=O)(=O)c3cccs3)C2)cc1 (configuration not stated) ?
CYP2C19 act: inactive; CYP2C9 inh: 72.4; CYP2C9 act: inactive; Cav32 inh: inactive; CYP2C19 inh: inactive; Pyk2 oligo antag: inactive

Results for COC(=O)CCN(C(=O)c1cc(OC)c(OC)c(OC)c1)c1ccccn1 ?
CYP2C19 act: inactive; CYP2C9 inh: inactive; CYP2C9 act: inactive; Cav32 inh: inactive; CYP2C19 inh: inactive; Pyk2 oligo antag: inactive

What do the screens show for `CCN1C(=O)CC(N2CCN(CC(=O)NC(C)C)CC2)C1=O` (configuration not stated)?
CYP2C19 act: inactive; CYP2C9 inh: inactive; CYP2C9 act: inactive; Cav32 inh: inactive; CYP2C19 inh: inactive; Pyk2 oligo antag: inactive

How did CC(C)CCNc1nc2c(c(=O)n(Cc3cccc(F)c3)c(=O)n2C)n1C do in these assays?
CYP2C19 act: inactive; CYP2C9 inh: 85; CYP2C9 act: inactive; Cav32 inh: inactive; CYP2C19 inh: 88; Pyk2 oligo antag: inactive

How did FCCCOc1ccc(-c2nccc(-c3ccc(F)cc3)n2)cc1 do in these assays?
CYP2C19 act: inactive; CYP2C9 inh: 80.9; CYP2C9 act: inactive; CYP2C19 inh: 53.5; Pyk2 oligo antag: inactive

Assay outcomes: PubChem, several laboratories
